Bioassay records deposited in PubChem BioAssay by several laboratories.
Most compounds without a hit are left out; they make up all but 3.3% or so of the library.
Rpn11 block – Rpn11 (PSMD14) deubiquitinase inhibitors, primary screen, biochemical, fluorescence polarization, uHTS; 26S proteasome non-ATPase regulatory subunit 14 (Homo sapiens), O00487; human 26S proteasome, Ub4-pepOG fluorescence polarization; 20S core pre-blocked with epoxomicin; inhibition, % at 20 µM; 360,000 compounds, 0.59% hits;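 active = inhibition at 20 µM, scaled to each plate's controls, above about 33%, limit read from the data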
Target sequence (O00487 whole entry, looked up): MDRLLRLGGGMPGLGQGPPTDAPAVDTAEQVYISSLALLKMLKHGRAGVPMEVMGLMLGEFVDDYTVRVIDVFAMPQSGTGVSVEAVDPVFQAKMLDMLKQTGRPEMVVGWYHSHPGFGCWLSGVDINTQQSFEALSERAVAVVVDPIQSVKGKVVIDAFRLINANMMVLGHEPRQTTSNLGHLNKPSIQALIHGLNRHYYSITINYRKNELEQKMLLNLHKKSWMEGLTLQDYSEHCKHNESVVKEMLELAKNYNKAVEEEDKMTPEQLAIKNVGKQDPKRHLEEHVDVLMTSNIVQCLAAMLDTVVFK
HNF4A DNA FP – change in binding of human HNF4A to DNA, primary screen, biochemical, fluorescence polarization, FITC-DNA; Hepatocyte nuclear factor 4-alpha (Homo sapiens), P41235; 1 h; activity change, % at 10 µM; 360,000 compounds, 0.3% hits; in the data active = activity change above about 30%, passing the limit was not always enough
CTSL1 counter – Fasciola hepatica cathepsin L1 inhibitors, primary screen, counter-screen for PFM18AAP inhibitor project, biochemical, QFRET, fluorogenic peptide substrate; inhibition, % at 5.96 µM; 300,000 compounds, 0.49% hits; recombinant F. hepatica cathepsin L1, Z-Leu-Arg-MCA fluorescence; AID 1906, 2009;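 active = inhibition above the mean of all tested compounds plus 3 SD, set per screening campaign, cut at about 17% in these data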
NRP1-CendR mod – modulators of CendR peptide binding to NRP-1, primary screen, biochemical, fluorescence polarization, uHTS | Neuropilin-1 (Homo sapiens), O14786 | FAM-RPARPAR peptide binding to NRP-1 | inhibition, % at 25 µM | 360,000 compounds, 0.85% hits | AID 602438, 2012;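 active = inhibition or corrected inhibition above about 18%, plus a signal ratio from 0.5 to 1.5, limit read from the data, passing the limit was not always enough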
PHOSPHO1 inh – PubChem AID 1565 | recombinant PHOSPHO1, absorbance phosphatase assay | inhibition, % at 13.3 µM | 290,000 compounds, 1.1% hits; in the data active = inhibition above about 60%
Target sequence (Q8TCT1 whole entry, looked up): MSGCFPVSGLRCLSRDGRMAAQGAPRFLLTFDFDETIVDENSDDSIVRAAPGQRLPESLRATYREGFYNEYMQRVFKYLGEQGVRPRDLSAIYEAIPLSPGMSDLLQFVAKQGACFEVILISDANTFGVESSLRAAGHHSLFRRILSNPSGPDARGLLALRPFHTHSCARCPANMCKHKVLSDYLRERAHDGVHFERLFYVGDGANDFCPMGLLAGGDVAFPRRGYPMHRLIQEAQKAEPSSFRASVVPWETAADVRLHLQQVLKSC
TPT1 inhibitor – Candida albicans TPT1 enzyme inhibitors, primary screen, biochemical, fluorescence polarization; tRNA 2'-phosphotransferase TPT1 (Candida albicans SC5314); recombinant caTPT1, FP RNA substrate dephosphorylation; inhibition, % at 5 µM; 300,000 compounds, 0.81% hits; AID 1962, 2009;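 active = inhibition above the mean of all tested compounds plus 3 SD, set per screening campaign, cut at about 24% in these data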
A number is an active result.

Cc1ccc(-n2c(-c3cccc(C)c3)n[nH]c2=S)cc1 was read as Rpn11 block inactive, HNF4A DNA FP inactive, CTSL1 counter inactive, NRP1-CendR mod inactive, PHOSPHO1 inh 101.5 and TPT1 inhibitor inactive.
Screening Cc1cccc(-n2c(-c3ccco3)nc3nc4ccccc4nc32)c1 returned CTSL1 counter inactive, PHOSPHO1 inh inactive and TPT1 inhibitor inactive.
`Cc1cccc(N2C(=O)C3CCC(c4ccccc4)CC3C2=O)c1` (centres undefined) gave Rpn11 block inactive, HNF4A DNA FP inactive, CTSL1 counter inactive, NRP1-CendR mod inactive, PHOSPHO1 inh inactive and TPT1 inhibitor inactive.
Screening Cc1cc(C)cc(OCCNC(=O)C2CCN(S(=O)(=O)c3ccccc3)CC2)c1 returned Rpn11 block inactive, HNF4A DNA FP inactive, CTSL1 counter inactive, NRP1-CendR mod inactive, PHOSPHO1 inh inactive and TPT1 inhibitor inactive.
For Cc1nc(-c2ccccc2)sc1C(=O)NN the results were Rpn11 block inactive, HNF4A DNA FP inactive, CTSL1 counter inactive, NRP1-CendR mod inactive, PHOSPHO1 inh inactive and TPT1 inhibitor inactive.
`CC(OC(=O)C1=COCCO1)C(=O)Nc1cc(S(=O)(=O)N2CCCCC2)ccc1Cl` (centres undefined) gave Rpn11 block inactive, HNF4A DNA FP inactive, CTSL1 counter inactive, NRP1-CendR mod 23, PHOSPHO1 inh inactive and TPT1 inhibitor inactive.
For O=C(Nn1c(O)c(C=C2N=c3ccccc3=N2)sc1=S)c1ccc(Cl)cc1 the results were Rpn11 block inactive, HNF4A DNA FP inactive, CTSL1 counter inactive, NRP1-CendR mod inactive, PHOSPHO1 inh inactive and TPT1 inhibitor inactive.
`COc1ccccc1NC(=S)NCc1ccco1` gave Rpn11 block inactive, HNF4A DNA FP inactive, CTSL1 counter inactive, NRP1-CendR mod inactive, PHOSPHO1 inh 61.5 and TPT1 inhibitor inactive.
Screening Cc1ccc(-n2c(N)c(-c3nc4ccccc4n3C)sc2=S)cc1 returned Rpn11 block inactive, HNF4A DNA FP inactive, CTSL1 counter inactive, NRP1-CendR mod inactive, PHOSPHO1 inh 69 and TPT1 inhibitor inactive.
For CC(C)(C)OC(=O)N[C@H](C(=O)OC(C)(C)C)c1ccccc1 the results were Rpn11 block inactive, HNF4A DNA FP inactive and NRP1-CendR mod 36.
`COc1ccc(C2(c3ccc(OC)cc3)NC(=O)N(CC(=O)N(C)C3CCC(C)CC3)C2=O)cc1` (centres undefined) gave Rpn11 block inactive, HNF4A DNA FP inactive and NRP1-CendR mod inactive.
Screening COc1cc(C=C2C(=O)C=CC2=O)ccc1O returned HNF4A DNA FP inactive and NRP1-CendR mod inactive.
For O=C(COc1ccc(S(=O)(=O)N2CCCC2)cc1)Nc1ccc2c(c1)OCCO2 the results were Rpn11 block inactive, HNF4A DNA FP inactive, CTSL1 counter inactive, NRP1-CendR mod 36.4, PHOSPHO1 inh inactive and TPT1 inhibitor inactive.
Screening COCCCNC(=S)Nc1ccccc1[N+](=O)[O-] returned Rpn11 block inactive, HNF4A DNA FP inactive, CTSL1 counter inactive, NRP1-CendR mod inactive, PHOSPHO1 inh 60 and TPT1 inhibitor inactive.
Screening C=CCn1c(C)nnc1SCC(=O)Nc1oc(C)c2c(C)n[nH]c(=O)c12 returned Rpn11 block inactive, HNF4A DNA FP inactive, CTSL1 counter 18, NRP1-CendR mod inactive and TPT1 inhibitor inactive.
Cc1cc(C)n(CC(=O)Nc2ccc(N3CCOCC3)c(Cl)c2)c(=O)c1C#N was read as Rpn11 block inactive, HNF4A DNA FP inactive, CTSL1 counter inactive, NRP1-CendR mod inactive, PHOSPHO1 inh inactive and TPT1 inhibitor inactive.
Screening CN(Cc1ccc(Cl)cc1)C(C(=O)NC1CCCCC1)c1cc2ccccc2o1 (centres undefined) returned Rpn11 block inactive, HNF4A DNA FP inactive and NRP1-CendR mod inactive.
Screening CCOc1cc(CNCC(O)c2ccccc2)cc(Cl)c1OC (centres undefined) returned Rpn11 block inactive, HNF4A DNA FP inactive, CTSL1 counter inactive, NRP1-CendR mod inactive, PHOSPHO1 inh 61.8 and TPT1 inhibitor inactive.
For Cc1ccccc1C(=O)Oc1cc(N)n(S(C)(=O)=O)n1 the results were Rpn11 block inactive, HNF4A DNA FP inactive, CTSL1 counter inactive, NRP1-CendR mod 18.1, PHOSPHO1 inh inactive and TPT1 inhibitor inactive.
`O=C(Nc1cc(F)cc(F)c1)c1ccc(NCCCN2CCCCCC2)c([N+](=O)[O-])c1` gave Rpn11 block inactive, HNF4A DNA FP inactive, CTSL1 counter inactive, NRP1-CendR mod inactive, PHOSPHO1 inh inactive and TPT1 inhibitor inactive.
Screening COc1ccc(/C=C(\C#N)c2nc3ccccc3[nH]2)cc1O returned Rpn11 block inactive, HNF4A DNA FP inactive, NRP1-CendR mod inactive and PHOSPHO1 inh inactive.
COCCNC(=O)C(=O)Nc1ccc(Br)cc1 was read as Rpn11 block inactive, HNF4A DNA FP inactive, CTSL1 counter inactive, NRP1-CendR mod inactive, PHOSPHO1 inh inactive and TPT1 inhibitor inactive.
COc1cccc(CNC(=O)CCC2CCCN(C(=O)C3=CC(=O)CC(C)(C)O3)C2)c1 (centres undefined) was read as Rpn11 block inactive, HNF4A DNA FP inactive, CTSL1 counter inactive, NRP1-CendR mod 38, PHOSPHO1 inh inactive and TPT1 inhibitor inactive.
For Cc1n[nH]c(=O)c2c(NC(=O)CSc3ncccn3)oc(C)c12 the results were Rpn11 block inactive, HNF4A DNA FP inactive, CTSL1 counter inactive, NRP1-CendR mod inactive and TPT1 inhibitor inactive.
Screening CCOC(=O)N1CCN(C(=O)c2ccc3c(c2)N(C)C(=O)/C(=C\c2ccc(OCC)c(OC)c2)S3)CC1 returned Rpn11 block inactive, HNF4A DNA FP inactive, CTSL1 counter 20, NRP1-CendR mod inactive, PHOSPHO1 inh inactive and TPT1 inhibitor inactive.
For Cc1ccnc(NC(=O)CSc2cc(=O)n(C)c3ccccc23)c1 the results were Rpn11 block inactive, HNF4A DNA FP inactive, CTSL1 counter inactive, NRP1-CendR mod inactive, PHOSPHO1 inh 63.2 and TPT1 inhibitor inactive.
Screening C#Cc1ccc(CN2CCC(C(=O)Nc3ccc(Oc4ccccc4)nc3)CC2)cc1 returned Rpn11 block inactive, HNF4A DNA FP inactive, CTSL1 counter inactive, NRP1-CendR mod inactive, PHOSPHO1 inh inactive and TPT1 inhibitor inactive.
For CCOc1cc(C(=O)N/N=C(\C)Cc2ccc(OC)cc2)cc(OCC)c1OCC the results were Rpn11 block inactive, HNF4A DNA FP inactive, CTSL1 counter inactive, NRP1-CendR mod inactive, PHOSPHO1 inh inactive and TPT1 inhibitor inactive.
